Compounds with a hit are over-represented: about 3.5% of the library has one in this group of screens.
GPR151 activ: human GPR151 activation; 1% of 650,000 active; PathHunter beta-arrestin GPR151 cells, luminescence; activation, % at 11.2 µM; in the data active means activation above about 4.9%;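 further: 0% = median of compound wells and 100% = cells with positive control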
TEAD-YAP block: TEAD-YAP interaction inhibition; 1.4% of 640,000 active; HEK-TIYL cells, TEAD-Gal4/YAP UAS-luciferase luminescence; inhibition, % at 9.12 µM; in the data active means inhibition above about 32%;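 further: 0% = median of test compound wells and 100% = reference inhibitor wells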
FBW7 act: activators of human E3 ligase FBW7 | normalized activity (activation), % at 26.1 µM | 0.13% of 650,000 active | AID 1259310 | Q969H0 | AlphaScreen FBW7–phospho-cyclin E peptide binding, activator screen; in the data active means normalized activity above about 1.9%;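 further: purified mutant Fbw7 with reduced substrate affinity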
Target sequence (Q969H0 whole entry, looked up): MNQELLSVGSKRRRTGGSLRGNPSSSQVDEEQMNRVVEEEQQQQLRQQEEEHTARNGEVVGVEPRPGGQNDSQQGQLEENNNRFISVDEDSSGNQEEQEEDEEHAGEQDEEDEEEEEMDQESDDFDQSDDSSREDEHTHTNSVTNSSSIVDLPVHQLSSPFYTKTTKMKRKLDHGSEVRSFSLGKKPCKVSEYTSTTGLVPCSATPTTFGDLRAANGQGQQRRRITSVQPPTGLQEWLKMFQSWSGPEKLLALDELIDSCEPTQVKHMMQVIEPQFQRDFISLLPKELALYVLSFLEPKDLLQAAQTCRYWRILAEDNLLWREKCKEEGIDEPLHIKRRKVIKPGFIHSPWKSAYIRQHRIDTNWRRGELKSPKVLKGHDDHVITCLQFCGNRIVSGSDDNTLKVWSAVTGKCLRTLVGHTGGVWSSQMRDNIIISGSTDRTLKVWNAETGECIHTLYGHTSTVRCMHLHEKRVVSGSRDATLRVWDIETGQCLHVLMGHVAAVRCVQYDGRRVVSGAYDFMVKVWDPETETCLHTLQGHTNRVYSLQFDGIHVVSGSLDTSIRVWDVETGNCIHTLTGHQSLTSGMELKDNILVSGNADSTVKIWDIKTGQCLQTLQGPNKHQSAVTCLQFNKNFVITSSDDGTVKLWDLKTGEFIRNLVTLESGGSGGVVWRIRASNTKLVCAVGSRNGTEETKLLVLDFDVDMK
MITF primary: human MITF inhibition, primary screen; AlphaScreen MITF homodimerization, bead proximity signal; 0.91% of 650,000 active; O75030; inhibition, % at 2.6 µM; in the data active means inhibition above about 50%;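 further: 0% = vehicle wells with protein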
* marks the source's active call; other numbers are inactive results.

What do the screens show for `O=C(Nc1cccc(O)c1)c1noc2c1CCc1ccccc1-2`?
GPR151 activ: -4.7; TEAD-YAP block: 86.6*; FBW7 act: 0.1; MITF primary: 9.3

Results for COc1ccc(-c2cn3c4c(=O)n(C)c(=O)n(C)c4nc3n2-c2ccc(OC)c(OC)c2)cc1 ?
GPR151 activ: -0.4; TEAD-YAP block: 9.1; FBW7 act: 0.6; MITF primary: 13.2

How did COc1ccc(CNC(=O)NC2CCCCC2)cc1OC do in these assays?
GPR151 activ: 0.0; TEAD-YAP block: 2.2; FBW7 act: -0.2; MITF primary: 9.2

What do the screens show for `COCC(C)n1c(C)cc(C(=O)COC(=O)c2n[nH]c3ccccc23)c1C` (stereo unspecified)?
GPR151 activ: -2.3; TEAD-YAP block: 88.3*; FBW7 act: 0.2; MITF primary: 17.9

What do the screens show for `CC[n+]1ccccc1/C=C/c1ccc(N(C)C)cc1`?
GPR151 activ: 2.5; TEAD-YAP block: 47.1*; FBW7 act: -0.3; MITF primary: 1.0

Results for COc1ccc(C(=O)Nc2ncc(Cc3cccc(Cl)c3)s2)cc1OC ?
GPR151 activ: 1.1; TEAD-YAP block: 53.1*; FBW7 act: 0.5; MITF primary: 8.8

Results for COC(=O)c1sccc1NC(=O)Cn1c(-c2nonc2N)nc2ccccc21 ?
GPR151 activ: 0.7; TEAD-YAP block: 49.6*; FBW7 act: -0.2; MITF primary: -7.7

Results for COc1ccc(-c2cnc3ccc(NCc4ccccn4)nn23)cc1 ?
GPR151 activ: -0.7; TEAD-YAP block: 45.3*; FBW7 act: 1.5; MITF primary: -7.8

Results for Cc1ccc(OCC(=O)Nc2ccccn2)c(C)c1 ?
GPR151 activ: -5.9; TEAD-YAP block: 95.5*; FBW7 act: -0.1; MITF primary: -1.1

How did CCCCN(CC)C(=O)CSc1ccccc1 do in these assays?
GPR151 activ: 3.7; TEAD-YAP block: -1.4; FBW7 act: 0.0; MITF primary: 1.4

Results for COc1cc([N+](=O)[O-])cc(/C=N/NC(=O)C2COc3ccccc3O2)c1O (stereo unspecified) ?
GPR151 activ: -1.4; TEAD-YAP block: 2.5; FBW7 act: 0.6; MITF primary: 10.7

What do the screens show for `Cc1ccc[n+](C(C)C(=O)c2ccc(-c3ccccc3)cc2)c1` (stereo unspecified)?
GPR151 activ: 0.0; TEAD-YAP block: 65.5*; FBW7 act: -0.1; MITF primary: -10.4

How did Cc1ccc2c(c1)cc1c(=O)n(CC(=O)NCCN3CCOCC3)nc(C)n12 do in these assays?
GPR151 activ: -0.3; TEAD-YAP block: -10.3; FBW7 act: 0.2; MITF primary: 13.3

How did CC1CCCCC1NC(=O)CN1CCC(O)(c2cccnc2)CC1 (stereo unspecified) do in these assays?
GPR151 activ: -0.6; TEAD-YAP block: 4.9; FBW7 act: 0.0; MITF primary: 0.8

How did CC1(C)CC(=O)C2=C(C1)OC(N)=C(C#N)C2c1cc(C(C)(C)C)c(O)c(C(C)(C)C)c1 (stereo unspecified) do in these assays?
GPR151 activ: 1.1; TEAD-YAP block: 80.1*; FBW7 act: 0.3; MITF primary: 10.9

Results for Cc1ccc(C(C)(C)C)cc1S(=O)(=O)NC(CCC(N)=O)C(=O)O (stereo unspecified) ?
GPR151 activ: -1.9; TEAD-YAP block: -0.7; FBW7 act: 0.1; MITF primary: 9.9

Results for Cc1cc(=O)[nH]c(NC2CCN(C(=O)C(C)(C)c3ccc(Cl)cc3)CC2)n1 ?
GPR151 activ: -0.3; TEAD-YAP block: 5.2; FBW7 act: 0.0; MITF primary: 9.3

How did CN(Cc1ccc(F)cc1)Cc1nc(Cc2ccccc2Cl)no1 do in these assays?
GPR151 activ: 0.1; TEAD-YAP block: 5.1; FBW7 act: 0.2; MITF primary: -8.2

Results for Nc1nc(SCCCC(=O)NCCO)nc2sc3c(c12)CCCC3 ?
GPR151 activ: -0.7; TEAD-YAP block: 13.2; FBW7 act: 2.3*; MITF primary: 14.6

What do the screens show for `CCN1/C(=C/c2ccc3ccc(C)cc3[n+]2CC)Sc2cc(OC)ccc21`?
GPR151 activ: 2.6; TEAD-YAP block: 87.5*; FBW7 act: -0.5; MITF primary: 32.8

Results for CCOc1ccc2cc(-c3csc(NC(C)=O)n3)c(=O)oc2c1 ?
GPR151 activ: 0.6; TEAD-YAP block: 5.0; FBW7 act: 0.3; MITF primary: 17.9

What do the screens show for `COC(=O)C1=CN(Cc2ccc(F)cc2)C=C(C(=O)OC)C1c1ccccc1OC(C)C`?
GPR151 activ: -2.5; TEAD-YAP block: 7.9; FBW7 act: 5.0*; MITF primary: -12.1

Results for N=C1/C(=C\c2ccc(SCc3ccco3)o2)C(=O)N=C2SC(N3CCOCC3)=NN12 ?
GPR151 activ: 1.0; TEAD-YAP block: -0.6; FBW7 act: -0.4; MITF primary: 62.1*

Results for COc1c(C)cc(S(=O)(=O)Nc2ccc3c(c2)N(C(=O)C2CC2)CC3)cc1C ?
GPR151 activ: 1.0; TEAD-YAP block: 43.1*; FBW7 act: 0.0; MITF primary: 4.7

Results for COc1cc(C=C2C(=O)NC(=O)NC2=O)ccc1OCc1cccc(C(=O)O)c1 ?
GPR151 activ: -7.3; TEAD-YAP block: 81.1*; FBW7 act: -0.3; MITF primary: 4.9

How did CCOC(=O)N1CCc2c(sc(NC(=O)/C=C/c3ccccc3Cl)c2C(N)=O)C1 do in these assays?
GPR151 activ: 1.2; TEAD-YAP block: 4.7; FBW7 act: 0.0; MITF primary: 2.3

Results for COc1cc2ccccc2cc1C(=O)N/N=C/c1cccs1 ?
GPR151 activ: -0.3; TEAD-YAP block: 49.8*; FBW7 act: 0.1; MITF primary: -9.4

Results for CCOC(=O)c1ccc(NC(=O)c2ccc(S(=O)(=O)N3CCCCC3C)cc2)cc1 (stereo unspecified) ?
GPR151 activ: -0.2; TEAD-YAP block: 0.5; FBW7 act: 0.3; MITF primary: 6.2

Results for COc1ccc(NC2=C(n3nnc4ccccc43)C(=O)c3ccccc3C2=O)cc1 ?
GPR151 activ: -0.6; TEAD-YAP block: 59.1*; FBW7 act: -0.2; MITF primary: 6.5

Results for COc1cc(C(=O)NCc2ccc(C(=O)NCCc3ccccc3)cc2)cc(OC)c1OC ?
GPR151 activ: -0.7; TEAD-YAP block: -5.2; FBW7 act: 0.1; MITF primary: 10.8

What do the screens show for `O=C(NCc1cccc(C(F)(F)F)c1)c1cccc(Nc2ccc(N3CCOCC3)cc2)n1`?
GPR151 activ: 3.9; TEAD-YAP block: 62.3*; FBW7 act: 0.2; MITF primary: 16.3

How did CCOC(=O)N1CCc2c(sc3c2C(=O)NC(/C=C\c2ccccc2)N3)C1 (stereo unspecified) do in these assays?
GPR151 activ: 0.7; TEAD-YAP block: 50.5*; FBW7 act: -0.1; MITF primary: -9.5

What do the screens show for `CCCc1nnc(SCC(=O)Nc2nnc(CC)s2)n1C`?
GPR151 activ: -0.3; TEAD-YAP block: -7.4; FBW7 act: -0.2; MITF primary: -5.7

How did CN(C)CCOc1cc(-c2cn[nH]c2)ccc1N do in these assays?
GPR151 activ: -1.8; TEAD-YAP block: 0.0; FBW7 act: -1.0; MITF primary: 54.0*

Results for CC(C)NCC(O)COc1ccccc1 (stereo unspecified) ?
GPR151 activ: 0.7; TEAD-YAP block: 6.6; FBW7 act: -0.1; MITF primary: -7.3

Assay outcomes (PubChem BioAssay)
